According to the supplement of paper PMC3150612:
± gives the standard deviation of the averaged measurements.

Assays:
[1] = system: Drosophila melanogaster; assay: olfactory response index (dipstick assay) (fraction of flies (RI; 1 aversion, 0.5 indifferent, 0 attraction)); higher = stronger aversion to the odorant; conditions: odorant concentration: 1% v/v, male
[2] = system: Drosophila melanogaster; assay: as above; conditions: odorant concentration: 1% v/v, female
[3] = genotype (tubulin-GAL4 x UAS-RNAi line; control = progenitor): A5
[4] = genotype (tubulin-GAL4 x UAS-RNAi line; control = progenitor): control
[5] = genotype (tubulin-GAL4 x UAS-RNAi line; control = progenitor): obp 18a
[6] = genotype (tubulin-GAL4 x UAS-RNAi line; control = progenitor): obp 22a
[7] = genotype (tubulin-GAL4 x UAS-RNAi line; control = progenitor): obp 28a
[8] = genotype (tubulin-GAL4 x UAS-RNAi line; control = progenitor): obp 56a
[9] = genotype (tubulin-GAL4 x UAS-RNAi line; control = progenitor): obp 56c
[10] = genotype (tubulin-GAL4 x UAS-RNAi line; control = progenitor): obp 56f
[11] = genotype (tubulin-GAL4 x UAS-RNAi line; control = progenitor): obp 57a
[12] = genotype (tubulin-GAL4 x UAS-RNAi line; control = progenitor): obp 57b
[13] = genotype (tubulin-GAL4 x UAS-RNAi line; control = progenitor): obp 58c
[14] = genotype (tubulin-GAL4 x UAS-RNAi line; control = progenitor): obp 59a
[15] = genotype (tubulin-GAL4 x UAS-RNAi line; control = progenitor): obp 83a
[16] = genotype (tubulin-GAL4 x UAS-RNAi line; control = progenitor): obp 83c
[17] = genotype (tubulin-GAL4 x UAS-RNAi line; control = progenitor): obp 93a
[18] = genotype (tubulin-GAL4 x UAS-RNAi line; control = progenitor): obp 99b
[19] = genotype (tubulin-GAL4 x UAS-RNAi line; control = progenitor): obp 56h
[20] = genotype (tubulin-GAL4 x UAS-RNAi line; control = progenitor): obp 58b

| Structure (SMILES) | olfactory response index [1, 3] | olfactory response index [1, 4] | olfactory response index [1, 5] | olfactory response index [1, 6] | olfactory response index [1, 7] | olfactory response index [1, 8] | olfactory response index [1, 9] | olfactory response index [1, 10] | olfactory response index [1, 11] | olfactory response index [1, 12] | olfactory response index [1, 13] | olfactory response index [1, 14] | olfactory response index [1, 15] | olfactory response index [1, 16] | olfactory response index [1, 17] | olfactory response index [1, 18] | olfactory response index [1, 19] | olfactory response index [2, 3] | olfactory response index [2, 4] | olfactory response index [2, 5] | olfactory response index [2, 6] | olfactory response index [2, 7] | olfactory response index [2, 8] | olfactory response index [2, 9] | olfactory response index [2, 10] | olfactory response index [2, 11] | olfactory response index [2, 12] | olfactory response index [2, 20] | olfactory response index [2, 13] | olfactory response index [2, 14] | olfactory response index [2, 15] | olfactory response index [2, 16] | olfactory response index [2, 17] | olfactory response index [2, 18] | olfactory response index [2, 19] |
| --- | --- | --- | --- | --- | --- | --- | --- | --- | --- | --- | --- | --- | --- | --- | --- | --- | --- | --- | --- | --- | --- | --- | --- | --- | --- | --- | --- | --- | --- | --- | --- | --- | --- | --- | --- |
| CC(C)=CCC/C(C)=C/CO [geraniol] | 0.228 ± 0.033 | 0.136 ± 0.091 | 0.0872 ± 0.11 | 0.0901 ± 0.081 | 0.177 ± 0.1 | 0.188 ± 0.086 | 0.174 ± 0.038 | 0.175 ± 0.023 | 0.0811 ± 0.02 | 0.0917 ± 0.055 | 0.114 ± 0.049 | 0.441 ± 0.039 | 0.159 ± 0.025 | 0.183 ± 0.099 | 0.412 ± 0.13 | 0.141 ± 0.11 | 0.197 ± 0.18 | 0.71 ± 0.16 | 0.492 ± 0.12 | 0.371 ± 0.15 | 0.367 ± 0.018 | 0.605 ± 0.03 | 0.581 ± 0.099 | 0.295 ± 0.025 | 0.468 ± 0.18 | 0.406 ± 0.12 | 0.504 ± 0.032 | 0.591 ± 0.17 | 0.19 ± 0.12 | 0.565 ± 0.091 | 0.442 ± 0.07 | 0.414 ± 0.034 | 0.593 ± 0.061 | 0.35 ± 0.23 | 0.406 ± 0.18 |
| C=C(C)[C@@H]1CC=C(C)C(=O)C1 [(R)-carvone] | 0.627 ± 0.12 | 0.163 ± 0.067 | 0.206 ± 0.16 | 0.34 ± 0.1 | 0.499 ± 0.09 | 0.396 ± 0.16 | 0.158 ± 0.14 | 0.201 ± 0.076 | 0.207 ± 0.1 | 0.378 ± 0.18 | 0.24 ± 0.096 | 0.541 ± 0.14 | 0.422 ± 0.069 | 0.146 ± 0.12 | 0.472 ± 0.21 | 0.233 ± 0.12 | 0.306 ± 0.22 | 0.747 ± 0.074 | 0.712 ± 0.019 | 0.484 ± 0.18 | 0.5 ± 0.16 | 0.662 ± 0.12 | 0.532 ± 0.2 | 0.712 ± 0.2 | 0.616 ± 0.13 | 0.582 ± 0.15 | 0.685 ± 0.13 | 0.622 ± 0.14 | 0.684 ± 0.077 | 0.711 ± 0.059 | 0.535 ± 0.06 | 0.655 ± 0.11 | 0.708 ± 0.16 | 0.676 ± 0.022 | 0.615 ± 0.14 |
| COC(=O)c1ccccc1O [methyl salicylate] | 0.331 ± 0.2 | 0.13 ± 0.099 | 0.0711 ± 0.077 | 0.179 ± 0.09 | 0.249 ± 0.1 | 0.161 ± 0.056 | 0.181 ± 0.16 | 0.173 ± 0.11 | 0.038 ± 0.036 | 0.193 ± 0.15 | 0.159 ± 0.068 | 0.368 ± 0.047 | 0.225 ± 0.13 | 0.14 ± 0.032 | 0.294 ± 0.18 | 0.108 ± 0.042 | 0.147 ± 0.04 | 0.49 ± 0.19 | 0.558 ± 0.091 | 0.114 ± 0.14 | 0.486 ± 0.086 | 0.384 ± 0.081 | 0.523 ± 0.13 | 0.27 ± 0.14 | 0.295 ± 0.068 | 0.356 ± 0.1 | 0.384 ± 0.23 | 0.287 ± 0.066 | 0.381 ± 0.22 | 0.616 ± 0.093 | 0.454 ± 0.19 | 0.654 ± 0.066 | 0.491 ± 0.02 | 0.308 ± 0.16 | 0.63 ± 0.22 |
| CCCCCC(C)=O [2-heptanone] | 0.365 ± 0.086 | 0.0673 ± 0.066 | 0.32 ± 0.1 | 0.304 ± 0.1 | 0.331 ± 0.084 | 0.185 ± 0.082 | 0.239 ± 0.077 | 0.395 ± 0.14 | 0.214 ± 0.038 | 0.368 ± 0.13 | 0.328 ± 0.063 | 0.444 ± 0.12 | 0.339 ± 0.11 | 0.352 ± 0.13 | 0.345 ± 0.26 | 0.138 ± 0.044 | 0.393 ± 0.17 | 0.49 ± 0.16 | 0.483 ± 0.17 | 0.409 ± 0.092 | 0.417 ± 0.12 | 0.526 ± 0.081 | 0.392 ± 0.12 | 0.494 ± 0.073 | 0.452 ± 0.21 | 0.718 ± 0.062 | 0.571 ± 0.15 | 0.277 ± 0.015 | 0.272 ± 0.051 | 0.598 ± 0.13 | 0.4 ± 0.15 | 0.537 ± 0.17 | 0.443 ± 0.18 | 0.28 ± 0.017 | 0.513 ± 0.22 |
| CCOC(C)=O [ethyl acetate] | 0.36 ± 0.22 | 0.266 ± 0.16 | 0.417 ± 0.15 | 0.176 ± 0.084 | 0.311 ± 0.18 | 0.0854 ± 0.099 | 0.17 ± 0.14 | 0.364 ± 0.31 | 0.236 ± 0.099 | 0.326 ± 0.14 | 0.181 ± 0.14 | 0.324 ± 0.23 | 0.21 ± 0.068 | 0.255 ± 0.11 | 0.352 ± 0.12 | 0.15 ± 0.14 | 0.227 ± 0.13 | 0.677 ± 0.11 | 0.639 ± 0.27 | 0.507 ± 0.12 | 0.669 ± 0.04 | 0.709 ± 0.13 | 0.486 ± 0.2 | 0.3 ± 0.1 | 0.559 ± 0.26 | 0.629 ± 0.015 | 0.61 ± 0.14 | 0.513 ± 0.31 | 0.561 ± 0.091 | 0.502 ± 0.25 | 0.471 ± 0.087 | 0.572 ± 0.0067 | 0.541 ± 0.13 | 0.2 ± 0.11 | 0.479 ± 0.06 |
| CCc1cnccn1 [2-ethylpyrazine] | 0.416 ± 0.069 | 0.118 ± 0.067 | 0.0666 ± 0.045 | 0.0894 ± 0.038 | 0.472 ± 0.092 | 0.194 ± 0.068 | 0.206 ± 0.11 | 0.247 ± 0.11 | 0.114 ± 0.085 | 0.0743 ± 0.059 | 0.144 ± 0.016 | 0.385 ± 0.17 | 0.221 ± 0.036 | 0.167 ± 0.082 | 0.342 ± 0.071 | 0.146 ± 0.061 | 0.319 ± 0.058 | 0.581 ± 0.074 | 0.524 ± 0.027 | 0.393 ± 0.2 | 0.435 ± 0.1 | 0.581 ± 0.0069 | 0.409 ± 0.078 | 0.497 ± 0.13 | 0.568 ± 0.16 | 0.304 ± 0.2 | 0.4 ± 0.14 | 0.256 ± 0.14 | 0.419 ± 0.22 | 0.638 ± 0.033 | 0.567 ± 0.092 | 0.522 ± 0.12 | 0.552 ± 0.076 | 0.159 ± 0.089 | 0.492 ± 0.14 |
| C=C(C)[C@H]1CC=C(C)C(=O)C1 [(S)-carvone] | 0.57 ± 0.068 | 0.456 ± 0.062 | 0.22 ± 0.068 | 0.372 ± 0.058 | 0.384 ± 0.14 | 0.142 ± 0.051 | 0.186 ± 0.057 | 0.525 ± 0.15 | 0.277 ± 0.15 | 0.4861 ± 0.0015 | 0.468 ± 0.1 | 0.657 ± 0.13 | 0.304 ± 0.27 | 0.555 ± 0.19 | 0.382 ± 0.14 | 0.171 ± 0.066 | 0.504 ± 0.17 | 0.729 ± 0.063 | 0.65 ± 0.074 | 0.558 ± 0.053 | 0.775 ± 0.06 | 0.651 ± 0.073 | 0.357 ± 0.1 | 0.678 ± 0.2 | 0.676 ± 0.1 | 0.613 ± 0.085 | 0.73 ± 0.15 | 0.49 ± 0.07 | 0.597 ± 0.064 | 0.739 ± 0.031 | 0.589 ± 0.045 | 0.398 ± 0.079 | 0.715 ± 0.056 | 0.468 ± 0.041 | 0.683 ± 0.086 |
